Screening results from PubChem BioAssay.
In the library only some 0.84% were active in any assay of this set; here they are far more common.
SRC2 inh: human SRC2 (NCOA2) inhibition. inhibition, % at 9 µM. HEK293 GAL4-SRC2 luciferase reporter, luminescence. AID 651957. 0.17% of 370,000 active;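 active = inhibition above the mean inhibition of all tested compounds plus 3 SD, set per campaign, cut at about 52% in these data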;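 also: 0% = DMSO treated cells and 100% = cells given Gossypol at 36 µM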
NR2F2 inh: blocks human COUP-TFII nuclear receptor; AID 686940; P24468; inhibition, % at 8.6 µM; 0.7% of 370,000 active; HEK293T NGFI-A luciferase reporter, luminescence;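 active = inhibition above a per-plate cutoff, mean inhibition of test wells between control levels plus 3 SD, cut at about 38% in these data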;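 also: cells cotransfected with COUP-TFII expression vector driving the NGFI-A reporter; 0% = median of COUP-TF2 test wells and 100% = reporter-only cells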
Target sequence (P24468 whole entry, looked up): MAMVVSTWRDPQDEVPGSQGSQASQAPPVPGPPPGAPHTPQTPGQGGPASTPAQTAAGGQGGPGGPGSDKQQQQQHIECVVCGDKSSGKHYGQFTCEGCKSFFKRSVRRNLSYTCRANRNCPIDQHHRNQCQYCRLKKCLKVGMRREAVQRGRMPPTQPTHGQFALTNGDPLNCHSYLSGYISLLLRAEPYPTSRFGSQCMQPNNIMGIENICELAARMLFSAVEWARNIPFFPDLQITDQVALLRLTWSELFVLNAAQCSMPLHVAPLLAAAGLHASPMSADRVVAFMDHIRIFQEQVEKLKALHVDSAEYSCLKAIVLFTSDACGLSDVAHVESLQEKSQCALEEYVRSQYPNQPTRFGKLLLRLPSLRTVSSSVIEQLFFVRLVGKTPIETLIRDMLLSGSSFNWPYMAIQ
NR5A2 inv ag: suppresses constitutive activity of human LRH-1; O00482; HEK293T StAR-luciferase reporter, LRH-1 transfected, 24 h; inhibition, % at 3.6 µM; 0.13% of 360,000 active;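 active = inhibition above the mean inhibition of all tested compounds plus 3 SD, cut at about 73% in these data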;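 also: 0% = DMSO wells and 100% = reporter-only cells lacking LRH-1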
NCOA1 inh: inhibitors of human steroid receptor coactivator 1 (SRC1) | Q15788 | HEK293 GAL4-SRC1 luciferase reporter, luminescence | inhibition, % at 3.6 µM | 0.12% of 360,000 active;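 active = inhibition above the campaign mean plus 3 SD, with each screening campaign given its own cutoff, cut at about 60% in these data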;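 also: 0% = DMSO treated cells and 100% = gossypol at 36 µM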
SRC3 inh: inhibits human SRC3 coactivator | 0.17% of 360,000 active | inhibition, % at 3.6 µM | HEK293 GAL4-SRC3 luciferase reporter, luminescence | AID 588352 | Q9Y6Q9;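 active = inhibition above a per-campaign cutoff, the mean of all compounds plus 3 SD, cut at about 60% in these data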;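 also: 0% = DMSO-treated cells and 100% = gossypol-treated cells at 36 µM; higher means less SRC3-driven luciferase light from the GAL4 reporter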
Numbers without * were called inactive; i = inactive; / = no result shown.

SMILES | SRC2 inh | NR2F2 inh | NR5A2 inv ag | NCOA1 inh | SRC3 inh
C=CCN(CC=C)c1ncnc2[nH]ncc12 | 53* | 20 | 29 | 55 | 53
C/C(CCC12CC3CC(CC(C3)C1)C2)=N\NC(N)=S | 0 | 14 | 26 | 5 | 3
c1ccc(CN2CCC(Nc3nc(-c4ccccc4)nc4ccccc34)CC2)cc1 | 16 | -13 | -7 | 5 | 3
O=c1cnnc(N/N=C/c2ccccn2)[nH]1 | 36 | -3 | 92* | 66* | 83*
O=C(N[C@H](C(=O)N1CCC[C@H]1C(=O)NCc1ccccc1)C1CCCCC1)c1ccc(Cl)c(Cl)c1 | 11 | 8 | / | / | /
Oc1ccc(N=Nc2ccc3c(c2)OCCO3)c2cccnc12 | 52* | 34 | 4 | 37 | 59
CN(C)S(=O)(=O)N1CCC(Oc2ccc(C(=O)NC3Cc4ccccc4C3)cc2)CC1 | -4 | 23 | -11 | -5 | -2
COC(=O)c1cn(NC(=O)c2cc([N+](=O)[O-])ccc2F)c(=O)c2ccccc12 | 59* | 28 | 76* | 70* | 78*
Cc1ccc(Cn2ccc(NC(=O)c3cc(-c4ccc(Cl)cc4)on3)n2)cc1 | -15 | -3 | -11 | 2 | 19
Oc1ccc(C2C=C(c3ccc(F)cc3)Nc3ncnn32)cc1 (centres undefined) | 20 | 0 | 0 | 66* | 11
N#Cc1c(NC(=O)CSc2nc(N)cc(=O)[nH]2)sc2c1CCCCCC2 | 25 | 16 | 20 | 12 | 25
CC(=O)N1CCN(c2ccc(N3CCN(Cc4ccccc4)[C@@H](C)C3)c(C)c2)[C@@H](C)C1 | 1 | 13 | / | / | /
COC(=O)c1cc2c(c3c4cc(C)ccc4n(S(=O)(=O)c4ccc(OC)cc4)c13)C(=O)N(Cc1ccccc1)C2 | -3 | 9 | / | / | /
CC(C)(C)c1ccc(C#C[C@@H]2C=C[C@@H](O)[C@@H](CO)O2)cc1 | -26 | -17 | / | / | /
CSc1nc(N)nc2c1ncn2CC(=O)N1CCN(Cc2c(C)cc(C)cc2C)CC1 | 22 | 51* | 26 | 35 | 16
CC(C)C(=O)NC(c1ccc(Cl)cc1Cl)c1ccc2cccnc2c1O (centres undefined) | 10 | -33 | 83* | 33 | 23
Clc1ccc(-c2csc(=Nc3cccnc3)n2CCCn2ccnc2)cc1Cl | 57* | 36 | -26 | 41 | 46
O=C(N/N=C/c1cc(Br)ccc1O)c1ccncc1 | 8 | -15 | 11 | 38 | 70*
CCCC(=O)NC(c1ccccc1Cl)c1ccc2cccnc2c1O (centres undefined) | 31 | -6 | 84* | 53 | 47
O=C(NCCN1CCCCC1)c1ccc(F)cc1Cl | 3 | -2 | -17 | -26 | 6
CN(c1ccc(NC(=O)CCc2cn(Cc3ccc(Br)cc3)c3ccccc23)cc1)c1ccccn1 | -9 | 16 | / | / | /
C[C@@H](C(=O)Nc1ccc2c(c1)OCCO2)n1c(=O)[nH]c2ccccc2c1=O | 41 | 28 | 52 | 61 | 67*
Cc1ccc2nc(C(F)(F)F)c(C#N)c(N)c2c1 | 54* | 34 | 25 | 38 | 36
Nc1ccc(-c2cnc(N)c(C(=O)c3cccnc3)n2)cn1 | / | / | 52 | 69* | 70*
Cc1cc(NC(=O)c2ccccc2)c(Cl)cc1N | 66* | 16 | 0 | 5 | 6
SMILES | SRC2 inh | NR2F2 inh | NR5A2 inv ag | NCOA1 inh | SRC3 inh
N#CC(c1cccc(Cl)c1)c1ccc2c(C(F)(F)F)cc(C(F)(F)F)nc2n1 (centres undefined) | 28 | -3 | 99* | 22 | 41
CC(C)(C)c1nnc(N/N=C/c2cc(Br)ccc2O)n(N)c1=O | 32 | 5 | 2 | 67* | 76*
CCc1ccc(NC(=O)c2nc(S(=O)(=O)Cc3ccccc3)ncc2Cl)cc1 | 31 | -5 | 13 | -88 | -35
CCn1c(=S)sc2c(=O)n(CC(=O)Nc3cccc(OC)c3)c(C)nc21 | -2 | -12 | -3 | 7 | 6
COC(=O)[C@]12C[C@H](CC(=O)NCC34CC5CC(CC(C5)C3)C4)C(=O)N(Cc3ccccc3)C1=C[C@H](C(C)(C)C)O[C@@H]2C | -27 | 11 | / | / | /
Clc1ccc2nc(N3CCCCC3)[nH]c2c1 | -29 | -49 | -183 | -119 | -91
Cc1cn([C@@H](CCCCNC(=O)OC(C)(C)C)C(=O)NCCCCCCCCCCC(=O)N2CCN(C(=O)OC(C)(C)C)CC2)nn1 | / | / | 35 | 35 | 64*
COc1ccc2[nH]c3c(c2c1)CC(C)NC3=O (centres undefined) | 36 | 32 | 37 | 66* | 52
CCC(C(=O)NC1CCCCC1)n1c2ccccc2c2nc(=O)cc(C)n21 (centres undefined) | -14 | -3 | -1 | -10 | 10
Clc1ccc(-c2c[n+](Cc3ccc(Cl)cc3Cl)c3n2CCCCC3)cc1 | 24 | 24 | 25 | 10 | 36
COC(=O)C1=C(C)N(Cc2ccccc2C(F)(F)F)C(=NCc2cc(OC)c(OC)c(OC)c2)NC1c1cccc(C(F)(F)F)c1 (centres undefined) | 8 | 15 | / | / | /
Nc1nc2c(ncn2[C@@H]2O[C@H](C(=O)NCCCN3CCCC3=O)[C@@H](O)[C@H]2O)c(=O)[nH]1 | -9 | 2 | / | / | /
CC(=O)O[C@H]1[C@@H](O)[C@H](O)[C@H](Oc2c(O)c(C)c3c4c2[C@@H](C)CC[C@@H]4[C@@H](C)C[C@H]3C=C(C)C)O[C@H]1C | 0 | 1 | 16 | 0 | 23
Nc1ncnc(N2CCc3ccccc32)c1[N+](=O)[O-] | 44 | 35 | 33 | 73* | 65*
CCc1cccc(Nc2cc(C)n(-c3cccc(CC)c3)c(=O)c2)c1 | -24 | -5 | / | / | /
COc1cccc(-c2nc(-c3ccccn3)no2)c1 | 58* | 34 | / | / | /
COc1cc(NC(=O)C2CCCN(S(=O)(=O)c3ccc(Br)s3)C2)cc(OC)c1 (centres undefined) | 10 | 14 | / | / | /
Cc1ccc(NC(=O)c2cc3ccccc3oc2=O)cc1S(=O)(=O)N(C)C | / | / | 75* | 85* | 85*
CC(C)c1ccc(/C=C/C(=O)Nc2ccc(CN3CCOCC3)cc2)cc1 | 8 | 14 | -2 | 5 | 16
CCC(=O)NC(c1ccc(C)cc1)c1ccc2cccnc2c1O (centres undefined) | 34 | -19 | 19 | 41 | 64*
COc1cccc(/C=N/NC(=O)c2ccc(-c3ccccc3)cc2)c1O | 16 | 12 | 53 | 45 | 68*
Cc1cc(C(=O)Nc2ccc(CC(=O)O)cc2)c(C)o1 | 55* | 13 | 10 | -8 | 7
C=CS(=O)(=O)c1ccc(Oc2ccc(S(=O)(=O)C=C)cc2)cc1 | 70* | 75* | 9 | -295 | -135
Cc1oc(-c2ccc(Cl)cc2)nc1CN1CCC(C(=O)N2CCN(Cc3ccccc3)CC2)CC1 | -12 | 39* | -5 | 3 | 2
CN(C)CCN1C(=O)c2cccc3cc([N+](=O)[O-])cc(c23)C1=O | i | -92 | 82* | 31 | -30
